# Most compounds without a hit are left out; they make up all but 11% or so of the library.
# NIH3T3 tox = kills NIH 3T3 cells; Potency, µM (top dose mostly 96.7 µM), without a hit: top-dose activity change, negative = cytotoxicity, hits mostly inhibitors; NIH 3T3 viability, CellTiter-Glo ATP luminescence, 48-72 h; 4.3% of 94,000 active; further: on the % scale 0 is the no-effect control and ±100 the full control effect; nearly all actives have a fitted effect of over 55% in size
#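 Viability of NIH 3T3 cells after 48 or 72 hr compound treatment at 37 °C was assessed by CellTiter-Glo, with luminescence imaged following a 10 min room-temperature step.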
# NPR1 antag = blocks ANP-stimulated signaling of human Npr1 receptor; HEK293 hNpr1 GloSensor cGMP, ANP-stimulated luminescence; Potency, µM (doses to about 46.3 µM), for the others: at the top dose activity change, negative = inhibition, most hits filed as inhibitors; 1.6% of 76,000 active; calls by dose curve; further: on the % scale 0 is the no-effect control and ±100 the full control effect; nearly all actives have a fitted effect of over 60% in size
#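 Compound pre-incubated 30 min at room temperature on GloSensor-loaded HEK293 cells stably carrying hNpr1 and the pGS-40F cGMP biosensor. Stimulation uses hNppA at 0.1 nM final; luminescence is taken at baseline and 20 min post-agonist.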
# FLuc inh = inhibitors of firefly (Photinus pyralis) luciferase; P08659; purified P. pyralis luciferase, luminescence, biochemical; Potency, µM (top dose mostly 115 µM), hits mostly inhibitors; 2.5% of 76,000 active; further: on the % scale 0 is the no-effect control and ±100 the full control effect; nearly all actives have a fitted effect of over 65% in size
# Target sequence (P08659 whole entry, looked up): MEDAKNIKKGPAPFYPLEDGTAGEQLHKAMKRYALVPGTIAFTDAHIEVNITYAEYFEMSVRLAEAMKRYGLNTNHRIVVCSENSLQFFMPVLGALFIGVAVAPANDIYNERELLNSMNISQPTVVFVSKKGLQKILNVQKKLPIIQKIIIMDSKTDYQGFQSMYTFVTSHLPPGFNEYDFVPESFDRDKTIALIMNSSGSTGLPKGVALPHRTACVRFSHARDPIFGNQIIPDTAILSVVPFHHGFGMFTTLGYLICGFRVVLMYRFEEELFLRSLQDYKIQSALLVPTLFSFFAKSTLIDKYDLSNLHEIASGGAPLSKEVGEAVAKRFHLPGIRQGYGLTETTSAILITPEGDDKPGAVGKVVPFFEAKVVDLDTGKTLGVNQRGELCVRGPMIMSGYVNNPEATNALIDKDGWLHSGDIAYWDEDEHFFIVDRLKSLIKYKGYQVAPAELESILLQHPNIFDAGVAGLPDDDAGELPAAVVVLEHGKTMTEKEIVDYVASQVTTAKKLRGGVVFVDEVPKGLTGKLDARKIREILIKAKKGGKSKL
#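 Inhibitors were tested against purified firefly luciferase in a biochemical, low-substrate format (both substrates at 10uM) and luminescence measured with a CCD imager.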
# HEK293 tox = cytotoxic compounds in HEK 293 cells. HEK 293 viability, ATP luminescence (CellTiter-Glo), 48-72 h. Potency, µM (titrated, usually from 115 µM), for the others: top-dose activity change, negative = cytotoxicity, hits mostly inhibitors. 6.6% of 94,000 active. AID 1345083; further: on the % scale 0 is the no-effect control and ±100 the full control effect; nearly all actives have a fitted effect of over 60% in size
#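 HEK 293 cells seeded at 250 cells/well were exposed to compound for 48 or 72 hr at 37 degree Celsius. Viability taken as ATP content by CellTiter-Glo luminescence.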
# NPR1 antag cnf = confirmation of human Npr1 natriuretic peptide receptor antagonists; shares compounds with NPR1 antag; HEK293 hNpr1 cGMP GloSensor luminescence, ANP-stimulated; Potency, µM (highest dose often 57.6 µM), inactives show top-dose activity change, negative = inhibition, usual class: inhibitors; 76% of 1,400 active; AID 1347044; calls by dose curve; further: nearly all actives have a fitted effect of over 70% in size
# Npr2 selectivity = selectivity test of Npr1 antagonists against human Npr2 | shares compounds with NPR1 antag | HEK293 hNpr2 GloSensor cGMP luminescence, CNP-stimulated | Potency, µM (top dose mostly 57.6 µM), without a hit: at the highest dose activity change, negative = inhibition, most hits filed as inhibitors | 67% of 1,400 active | AID 1347046; calls by dose curve; further: nearly all actives have a fitted effect of over 70% in size
# FLuc inh counter = inhibits firefly luciferase, false Npr1 antagonist flag; shares compounds with NPR1 antag; purified FLuc enzyme, luminescence, Km substrate; 0.7% of 1,400 active; Potency, µM (series often up to 57.6 µM), inactives show at the top dose activity change, negative = inhibition, usual class: inhibitors; further: 0% is about no effect
# GloSensor cGMP = control cell line activity, Npr1 antagonist counter-screen. AID 1347051. HEK293 GloSensor cGMP, SNP-stimulated, luminescence. 69% of 1,400 active. Potency, µM (highest dose often 57.6 µM), for inactives: at the top dose activity change, negative = inhibition, usual class: inhibitors. shares compounds with NPR1 antag; calls by dose curve; further: on the % scale 0 is the no-effect control and ±100 the full control effect; nearly all actives have a fitted effect of over 70% in size
# * = called active by the depositor; i = inactive; ? = inconclusive; · = no result given; [ ] = remark or other dose. Unless noted, the call rests on the fitted dose curve; in most records, active means well fitted curve in the direction sought with a large enough effect; inconclusive means small, poorly fitted or top-dose-only effect, or another doubt; inactive means no such curve, though single readings can be large; an effect the other way counts as inactive or inconclusive. Potency means the concentration at half of the fitted maximal effect.
SMILES,NIH3T3 tox,NPR1 antag,FLuc inh,HEK293 tox,NPR1 antag cnf,Npr2 selectivity,FLuc inh counter,GloSensor cGMP
CS(=O)(=O)N1CC2(CCCCN2Cc2cccnc2)Cc2ccccc21 (centres undefined),-14%,·,·,-25%,·,·,·,·
CCCn1c(C)cnc1C1CCN(S(=O)(=O)c2cnn(CC)c2)C1 (centres undefined),-29%,·,·,-4%,·,·,·,·
COCC1CN(C2CCC2)CC12CCN(C(=O)c1ccc(OC)c(F)c1)CC2 (centres undefined),-20%,-15%,i,?,·,·,·,·
COc1ccc(S(=O)(=O)N2CCC3(CC2)CC(N(C)Cc2ccccc2)CCO3)cc1 (centres undefined),?,11µM*,i,?,27µM*,?,1%,?
COc1ccccc1-c1[nH]nc2ncc(C(=O)NCC3CC3)nc12,?,?,i,?,?,25µM*,0%[86.2 µM],3%[86.2 µM]
O=C(CC1CCCCC1)N1CCC(Cc2nc(-c3ccc(F)cc3)no2)CC1,?,4µM*,i,?,4.8µM*,5.4µM*,-1%,4.8µM*
O=C1CN(C(=O)c2ccc(Cl)cc2)CC(O)CN1Cc1ccc(Cl)cc1 (centres undefined),-40%,·,·,?,·,·,·,·
N#Cc1ccc(C(=O)N2CCC(N3C(=O)[C@H]4CN(Cc5ccccc5)C[C@H]4C3=O)CC2)cc1,-41%,·,·,-28%,·,·,·,·
COc1cc(NC(=O)c2ccc3c(c2)N(C)C2CCCN2C3=O)cc(OC)c1 (centres undefined),-12%,-8%,i,?,·,·,·,·
Cc1ccc(C(=O)N2CCN(c3cc(-c4ccccc4)[nH]n3)CC2)c(C)c1,45µM*,11µM*,i,?,24µM*,24µM*,2%,22µM*
O=C(c1ccoc1)N1CCC2(CC1)CC(N(Cc1ccc(F)cc1)C1CC1)CCO2 (centres undefined),-20%,-17%,i,?,·,·,·,·
COC(=O)[C@@H]1Cc2c([nH]c3ccccc23)[C@H]2C[C@@H](NCCCn3ccnc3)C[C@@H](c3ccccc3F)N21,7.1µM*,-25%,i,?,-24%,-29%,-11%,-7%
COc1ccc(-c2cc(-c3ccc(N4CCOCC4)nc3)cn3cncc23)cn1,?,-1%[70.6 µM],?,?,·,·,·,·
CN(Cc1ccccc1)C(=O)c1ccc2c(c1)NC(C)(COc1cccnc1)CO2 (centres undefined),-29%[138 µM],32µM*,i,?,31µM*,31µM*,3%[86.2 µM],22µM*
CCC(=O)N1Cc2ccccc2CC2(CCN(CC3CCNCC3)CC2)C1,5%,·,·,-10%,·,·,·,·
CN(C)c1ccc(CN2CCC3(CC2)CC(=O)c2ccccc2O3)cc1,-6%,13%,i,-7%,·,·,·,·
CCS(=O)(=O)N1CCC(Cc2ncc(C)n2Cc2ccccc2)C1 (centres undefined),1%,1%,i,0%,·,·,·,·
Cc1cccc(CN2CCCn3nc(C)c(-c4ccccc4-c4ccccc4)c32)n1,13µM*,16µM*,i,?,11µM*,28µM*,-2%[86.2 µM],7.9µM*
CC1(C(=O)Nc2ccncc2)CCCc2cnc(Nc3ccccc3)nc21 (centres undefined),?,-17%[70.6 µM],i,?,·,·,·,·
O=C(CN1CCCc2nc(-c3ccccc3)ncc2C1=O)NCCc1c[nH]c2ccccc12,?,10µM*,i,?,27µM*,?,-10%,22µM*
CC(C)c1noc(-c2cn(C3CCCN(C(=O)c4cccc5[nH]ccc45)C3)nn2)n1 (centres undefined),?,13µM*,i,?,27µM*,?,-18%,22µM*
CCCN1C(=O)Cc2ccccc2C1C(=O)NCc1cc(OC)ccc1OC (centres undefined),-26%,-26%,i,?,?,?,3%,-11%
CCc1cccc(NC(=O)Cn2cccc2-c2nc(-c3ccccc3)no2)c1,?,-2%,i,-11%,·,·,·,·
CCCC1=Nc2cc(C(=O)NCCc3ccc(OC)c(OC)c3)ccc2Sc2ccccc21,?,?,i,?,?,?,1%,?
COc1ccc(C2=NOC3(CCN([S+](=O)([O-])c4cccc(C(F)(F)F)c4)C3)C2)cc1 (centres undefined),?,16µM*,i,?,?,31µM*,4%,?
SMILES,NIH3T3 tox,NPR1 antag,FLuc inh,HEK293 tox,NPR1 antag cnf,Npr2 selectivity,FLuc inh counter,GloSensor cGMP
O=C(c1ccc(F)cc1)N1CCc2nc(OCC3CC3)ccc2C1,-26%,-10%,i,?,·,·,·,·
C[C@@H]1C(=O)O[C@H]2[C@H]1CC[C@@]1(C)Cc3sc(NC(=O)c4ccc(N(C)C)cc4)nc3[C@@H](C)[C@H]21,32µM*,8.9µM*,i,?,14µM*,?,-1%,11µM*
Cc1nsc(NC(=O)NCc2cccc(Cl)c2Cl)n1,?,-26%,i,?,·,·,·,·
Cc1ccccc1CC(=O)N1CCC2(CC1)NC(=O)N(c1ccc(F)cc1)N2,?,11µM*,i,?,17µM*,22µM*,-21%,19µM*
COCCn1ncc(N2CCCC(CC(=O)N3CCCN(C)CC3)C2)cc1=O (centres undefined),-21%,·,·,-7%,·,·,·,·
Cc1nn2c(c1-c1ccccc1Oc1ccccc1)N(CC1CC1)CCC2,32µM*,?,i,28µM*,40µM*,35µM*,-11%[86.2 µM],40µM*
CC(C)NC(=O)N1CCCC(c2noc(COc3ccccc3F)n2)C1 (centres undefined),-21%,0%,i,-8%,·,·,·,·
CN(C(=O)c1ccccc1)C1CCCc2ccccc21 (centres undefined),?,0%[70.6 µM],i,?,·,·,·,·
CC(=O)N1CCC(C(=O)N2CCC(c3nc4ncccc4[nH]3)C2)CC1 (centres undefined),-18%,·,·,-2%,·,·,·,·
CN(C1CCc2nn(CC3CC3)c(=O)n2CC1)S(=O)(=O)c1ccccc1F (centres undefined),?,·,·,-18%,·,·,·,·
